A number with no mark means an inactive call. For part of these data: Results with a measured potency or affinity are listed apart. Active and inactive are the calls of the source. The rule behind the calls is not given here.
Conditions: Ebola virus entry assay, green fluorescence channel
Throughout, for efficacy: 0% is about no effect.

Compound | efficacy [%]
COCC(=O)O[C@]1(CCN(C)CCCc2nc3ccccc3[nH]2)CCc2cc(F)ccc2[C@@H]1C(C)C | -180
Cc1nc2sccn2c(=O)c1CCN1CCC(=C(c2ccc(F)cc2)c2ccc(F)cc2)CC1 | 82.1
CCOC(=O)C1=C(C)NC(C)=C(C(=O)OCC)C1c1ccccc1/C=C/C(=O)OC(C)(C)C | 50
COc1ccc(-n2nc(CCC(=O)N(C)O)cc2-c2ccc(Cl)cc2)cc1 | 77.8
NC(=O)C1(N2CCCCC2)CCN(CCCN2c3ccccc3CCc3ccc(Cl)cc32)CC1 | -222

Conditions: Ebola virus entry assay, blue channel fluorescence

Compound | AC50 | outcome
CN1CCCN(C(c2ccccc2)c2ccc(Cl)cc2)CC1 (stereo unspecified) | 3.16 µM (active) | –
Cc1nc(C2CCCCC2)c(-c2ccc(S(N)(=O)=O)c(F)c2)o1 | 39.8 µM (active) | –
C[n+]1cc2c3c(ccc2c2ccc4cc5c(cc4c21)OCO5)OCO3 | 17.8 µM (active) | –
Clc1ccc(Cn2c(CN3CCCC3)nc3ccccc32)cc1 | 28.2 µM (active) | –
Clc1ccc(C(Cn2ccnc2)OCc2c(Cl)cccc2Cl)c(Cl)c1 (stereo unspecified) | 14.1 µM (active) | –
CC1=C(C)C(=O)C(C(CCCCCC(=O)O)c2ccccc2)=C(C)C1=O (stereo unspecified) | – | inactive
CC[C@]12CCCN3CCc4c(n(c5ccccc45)C(=O)C1)[C@@H]32 | 28.2 µM (active) | –
CC(C)N=C(N)/N=C(\N)Nc1ccc(Cl)cc1 | 39.8 µM (active) | –
Nc1ccc2cc3ccc(N)cc3nc2c1 | 39.8 µM (active) | –
COC(=O)[C@H]1[C@H]2C[C@@H]3c4[nH]c5cc(OC)ccc5c4CCN3C[C@H]2C[C@@H](OC(=O)COc2ccc(OC)cc2)[C@@H]1OC | 22.4 µM (active) | –
CN(C)CCCN1c2ccccc2Sc2ccc(C(F)(F)F)cc21 | 3.16 µM (active) | –
OC(CCN1CCCCC1)(c1ccccc1)c1ccccc1 | 31.6 µM (active) | –
CN1CCC(=C2c3ccccc3CCc3sccc32)CC1 | 8.91 µM (active) | –
COc1ccc(CCN(C)CCCC(C#N)(c2cc(OC)c(OC)c(OC)c2)C(C)C)cc1OC (stereo unspecified) | 15.8 µM (active) | –
O=c1[nH]c2ccccc2n1CCCN1CCN(C(c2ccccc2)c2ccccc2)CC1 | 12.6 µM (active) | –
CCCCOc1ccc(C(=O)CCN2CCCCC2)cc1 | 25.1 µM (active) | –
Cc1ccc2c(Br)cc(Br)c(O)c2n1 | 35.5 µM (active) | –
O=C1NCCN1CCN1CCC(c2cn(-c3ccc(F)cc3)c3ccc(Cl)cc23)CC1 | 0.891 µM (active) | –
CN(C)c1ccc(C(=C2C=CC(=[N+](C)C)C=C2)c2ccccc2)cc1 | 0.891 µM (active) | –

Compound | AC50 | outcome
CCC(C(=O)OCCOCCN(CC)CC)c1ccccc1 (stereo unspecified) | 28.2 µM (active) | –
CC(C)(C)C(=O)OCOC(=O)C1N2C(=O)CC2S(=O)(=O)C1(C)C (stereo unspecified) | 3.98 µM (active) | –
CC1(C)[C@H](C(=O)O)N2C(=O)C[C@H]2S1(=O)=O | 15.8 µM (active) | –
CCCCCN=C(N)N/N=C/c1c[nH]c2ccc(OC)cc12 | 3.98 µM (active) | –
C[C@]1(Cn2ccnn2)[C@H](C(=O)O)N2C(=O)C[C@H]2S1(=O)=O | 0.282 µM (active) | –
COc1cc(N)c(Cl)cc1C(=O)NC1CCN(Cc2ccccc2)CC1 | 31.6 µM (active) | –
CCNC(=O)N1CCN(CCCC(c2ccc(F)cc2)c2ccc(F)cc2)CC1 | 12.6 µM (active) | –
CCCCN1CCCC1C(=O)Nc1c(C)cc(C)cc1C (stereo unspecified) | – | inactive
N[C@H](C(=O)O)[C@@H](O)c1ccc(O)c(O)c1 | 22.4 µM (active) | –
CN(C)CCOC(c1ccccc1)c1ccccc1 | 20 µM (active) | –
Cc1c(C)n(Cc2ccccc2)c2ccc(C(=O)OCCN(C)C)cc12 | 3.16 µM (active) | –
COc1cc(N)c(Cl)cc1C(=O)NC1CCN(CCCOc2ccc(F)cc2)CC1OC (stereo unspecified) | 25.1 µM (active) | –
Nc1c2ccccc2nc2ccccc12 | – | inactive
COC(=O)C1=C(C)NC(C)=C(C(=O)OC(C)(C)CN(C)CCC(c2ccccc2)c2ccccc2)C1c1cccc([N+](=O)[O-])c1 (stereo unspecified) | 14.1 µM (active) | –
COCC(=O)O[C@]1(CCN(C)CCCc2nc3ccccc3[nH]2)CCc2cc(F)ccc2[C@@H]1C(C)C | 2.24 µM (active) | –
Cc1nc2sccn2c(=O)c1CCN1CCC(=C(c2ccc(F)cc2)c2ccc(F)cc2)CC1 | 17.8 µM (active) | –
CCOC(=O)C1=C(C)NC(C)=C(C(=O)OCC)C1c1ccccc1/C=C/C(=O)OC(C)(C)C | – | inactive
COc1ccc(-n2nc(CCC(=O)N(C)O)cc2-c2ccc(Cl)cc2)cc1 | 11.2 µM (active) | –
NC(=O)C1(N2CCCCC2)CCN(CCCN2c3ccccc3CCc3ccc(Cl)cc32)CC1 | 3.98 µM (active) | –

Conditions: Ebola virus entry assay, ratio channel

Compound | AC50 | outcome
CN1CCCN(C(c2ccccc2)c2ccc(Cl)cc2)CC1 (stereo unspecified) | 3.16 µM (active) | –
Cc1nc(C2CCCCC2)c(-c2ccc(S(N)(=O)=O)c(F)c2)o1 | 31.6 µM (active) | –
C[n+]1cc2c3c(ccc2c2ccc4cc5c(cc4c21)OCO5)OCO3 | 17.8 µM (active) | –
Clc1ccc(Cn2c(CN3CCCC3)nc3ccccc32)cc1 | 22.4 µM (active) | –
Clc1ccc(C(Cn2ccnc2)OCc2c(Cl)cccc2Cl)c(Cl)c1 (stereo unspecified) | 8.91 µM (active) | –
CC1=C(C)C(=O)C(C(CCCCCC(=O)O)c2ccccc2)=C(C)C1=O (stereo unspecified) | – | inactive
CC[C@]12CCCN3CCc4c(n(c5ccccc45)C(=O)C1)[C@@H]32 | 28.2 µM (active) | –
CC(C)N=C(N)/N=C(\N)Nc1ccc(Cl)cc1 | – | inactive
Nc1ccc2cc3ccc(N)cc3nc2c1 | 39.8 µM (active) | –
COC(=O)[C@H]1[C@H]2C[C@@H]3c4[nH]c5cc(OC)ccc5c4CCN3C[C@H]2C[C@@H](OC(=O)COc2ccc(OC)cc2)[C@@H]1OC | 25.1 µM (active) | –
CN(C)CCCN1c2ccccc2Sc2ccc(C(F)(F)F)cc21 | 2.82 µM (active) | –
OC(CCN1CCCCC1)(c1ccccc1)c1ccccc1 | 28.2 µM (active) | –
CN1CCC(=C2c3ccccc3CCc3sccc32)CC1 | 8.91 µM (active) | –
COc1ccc(CCN(C)CCCC(C#N)(c2cc(OC)c(OC)c(OC)c2)C(C)C)cc1OC (stereo unspecified) | 14.1 µM (active) | –
O=c1[nH]c2ccccc2n1CCCN1CCN(C(c2ccccc2)c2ccccc2)CC1 | 3.98 µM (active) | –
CCCCOc1ccc(C(=O)CCN2CCCCC2)cc1 | 31.6 µM (active) | –
Cc1ccc2c(Br)cc(Br)c(O)c2n1 | 39.8 µM (active) | –
O=C1NCCN1CCN1CCC(c2cn(-c3ccc(F)cc3)c3ccc(Cl)cc23)CC1 | 1 µM (active) | –
CN(C)c1ccc(C(=C2C=CC(=[N+](C)C)C=C2)c2ccccc2)cc1 | 0.708 µM (active) | –

Compound | AC50 | outcome
CCC(C(=O)OCCOCCN(CC)CC)c1ccccc1 (stereo unspecified) | 22.4 µM (active) | –
CC(C)(C)C(=O)OCOC(=O)C1N2C(=O)CC2S(=O)(=O)C1(C)C (stereo unspecified) | 3.16 µM (active) | –
CC1(C)[C@H](C(=O)O)N2C(=O)C[C@H]2S1(=O)=O | 11.2 µM (active) | –
CCCCCN=C(N)N/N=C/c1c[nH]c2ccc(OC)cc12 | 3.16 µM (active) | –
C[C@]1(Cn2ccnn2)[C@H](C(=O)O)N2C(=O)C[C@H]2S1(=O)=O | 0.316 µM (active) | –
COc1cc(N)c(Cl)cc1C(=O)NC1CCN(Cc2ccccc2)CC1 | – | inactive
CCNC(=O)N1CCN(CCCC(c2ccc(F)cc2)c2ccc(F)cc2)CC1 | 11.2 µM (active) | –
CCCCN1CCCC1C(=O)Nc1c(C)cc(C)cc1C (stereo unspecified) | – | inactive
N[C@H](C(=O)O)[C@@H](O)c1ccc(O)c(O)c1 | 20 µM (active) | –
CN(C)CCOC(c1ccccc1)c1ccccc1 | 17.8 µM (active) | –
Cc1c(C)n(Cc2ccccc2)c2ccc(C(=O)OCCN(C)C)cc12 | 3.16 µM (active) | –
COc1cc(N)c(Cl)cc1C(=O)NC1CCN(CCCOc2ccc(F)cc2)CC1OC (stereo unspecified) | 15.8 µM (active) | –
Nc1c2ccccc2nc2ccccc12 | – | inactive
COC(=O)C1=C(C)NC(C)=C(C(=O)OC(C)(C)CN(C)CCC(c2ccccc2)c2ccccc2)C1c1cccc([N+](=O)[O-])c1 (stereo unspecified) | 12.6 µM (active) | –
COCC(=O)O[C@]1(CCN(C)CCCc2nc3ccccc3[nH]2)CCc2cc(F)ccc2[C@@H]1C(C)C | 2.24 µM (active) | –
Cc1nc2sccn2c(=O)c1CCN1CCC(=C(c2ccc(F)cc2)c2ccc(F)cc2)CC1 | 15.8 µM (active) | –
CCOC(=O)C1=C(C)NC(C)=C(C(=O)OCC)C1c1ccccc1/C=C/C(=O)OC(C)(C)C | – | inactive
COc1ccc(-n2nc(CCC(=O)N(C)O)cc2-c2ccc(Cl)cc2)cc1 | 10 µM (active) | –
NC(=O)C1(N2CCCCC2)CCN(CCCN2c3ccccc3CCc3ccc(Cl)cc32)CC1 | 3.55 µM (active) | –

Source: PubChem BioAssay (NCATS)
